According to PubChem BioAssay (NCATS):
Results filed as inconclusive are left out. Activity calls are given as the source filed them. The call rests on the fitted dose curve; in most records, active means well fitted curve in the direction sought with a large enough effect; inconclusive means small, poorly fitted or top-dose-only effect, or another doubt; inactive means no such curve, though single readings can be large or run the other way.

Each compound was assayed against Calcium and integrin-binding protein 1 (Homo sapiens) (UniProt Q99828) (assay: Validation qHTS for Identification of Calcium Integrin Binding protein 1 (CIB1) Competitor (AID 1508618)). Conditions: CIB1-GST / FITC-alphaIIb peptide fluorescence polarization; series mostly up to 114 µM; activity change, negative = inhibition: at the top concentration.
Chain of Calcium and integrin-binding protein 1 (Homo sapiens) (Q99828 whole entry, looked up): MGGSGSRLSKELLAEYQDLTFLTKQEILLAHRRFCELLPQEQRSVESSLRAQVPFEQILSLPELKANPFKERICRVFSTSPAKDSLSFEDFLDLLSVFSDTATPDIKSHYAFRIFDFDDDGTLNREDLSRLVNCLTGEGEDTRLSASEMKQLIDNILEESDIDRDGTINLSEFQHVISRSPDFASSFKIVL
In short: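 Displacement of FITC-alphaIIb peptide (100 nM) from CIB1-GST (1 uM) is monitored by polarization in quantitative HTS format; buffer carries 5 mM CaCl2 and 125 mM NaCl at pH 7.4, incubations are at room temperature.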
On the % scale 0 is the no-effect control and ±100 the full control effect.

Compound	activity change, negative = inhibition
COc1cc2ncnc(Nc3cccc(Cl)c3)c2cc1OC	-9.22% (inactive)
CCN1CCCC1CNC(=O)c1cc(S(N)(=O)=O)ccc1OC (stereo not given)	-1.56% (inactive)
CCCCS(=N)(=O)CCC(N)C(=O)O (stereo not given)	0.779% (inactive)
CC(C)NCC(O)c1ccc(NS(C)(=O)=O)cc1 (stereo not given)	4.88% (inactive)
CC1CC2C3CCC4=CC(=O)C=C[C@]4(C)[C@@]3(F)[C@@H](O)C[C@]2(C)[C@@]1(O)C(=O)CO (stereo not given in full)	5.82% (inactive)
OCc1ccc(-c2nn(Cc3ccccc3)c3ccccc23)o1	-4.39% (inactive)
CC1=C(C(=O)O)N2C(=O)[C@@H](NC(=O)C(N)c3ccccc3)[C@H]2SC1 (stereo not given in full)	2.43% (inactive)
CC(=O)[C@H]1CC[C@H]2[C@@H]3CCC4=CC(=O)CC[C@]4(C)[C@H]3CC[C@]12C	2.14% (inactive)
NC(=O)c1ccc2[nH]ccc2c1	3.32% (inactive)
O=C(O)C1CCCN(CCC=C(c2ccccc2)c2ccccc2)C1 (stereo not given)	11.6% (inactive)
N[C@@H](Cc1ccc(O)c(O)c1)C(=O)O	4.15% (inactive)
COc1cc2nc(N3CCCN(C)CC3)nc(NC3CCN(Cc4ccccc4)CC3)c2cc1OC	12.7% (inactive)
NC(=O)c1cccc(N)c1	3.99% (inactive)
CCN(CC)CCn1c(=O)c(Cc2ccc(OC)cc2)nc2ccccc21	3.52% (inactive)
CNS(=O)(=O)CCc1ccc2[nH]cc(C3CCN(C)CC3)c2c1	7.49% (inactive)
